Screening results (PubChem)
Hits are enriched below; roughly 0.25% of the tested compounds scored in any of these assays.
Giardia kill: Giardia lamblia killing; AID 540267; hit rate 0.15% among 340,000; activity change, % at 7.66 µM, hits read low; Giardia lamblia trophozoite viability; in the data active = activity change below about -80%; inconclusive = between about -30% and that limit;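 also: parasites exposed to compound for two days anaerobically before the ATP read; % is scaled to controls: 0 for no effect and ±100 for the full control effect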
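Each well holds 100 Giardia trophozoites and compound. After two days (48 hrs) at 37 deg C in anaerobic conditions, ATP is quantified by luminescence.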
BCR signal inh: chronic active BCR signaling inhibition | ABC-DLBCL IkBa-CBG/CBR reporter, luminescence ratio, 4 h | hit rate 0.05% among 340,000 | AID 493014 | Potency, µM (doses to about 46.1 µM), for the others: top-dose activity change, negative = inhibition, usual class: inhibitors; active = well fitted inhibition curve with a large enough effect in the signal ratio, with a control signal flat, not every such curve was filed as active; inconclusive = small, poorly fitted or top-dose-only effect, or effect the other way, or a change in a side signal; the % refers to the signal ratio;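 also: potency is read from the fitted curve at half-maximal effect; plate controls were basal doxycycline-induced cells for no effect and cells given 10 µM MG132 for full effect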
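TMD8 human ABC-DLBCL cells with doxycycline-inducible IκBα–green luciferase fusion and unfused red luciferase, in 0.5% FBS medium; compounds up to 46 uM, 4 h at 37C. Green/red luminescence ratio, filter-overlap corrected, fitted to concentration-response curves.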
TCR act: activates T cell receptor signaling; 330,000 tested, under 10 active; primary human leukocytes, anti-CD3, IL-2 HTRF, 48 h; Potency, µM (doses to about 9.22 µM), inactives show at the top dose activation of IL-2 secretion, usual class: activators; also: % of control where 0% means no effect
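48 hr co-incubation of compounds, a-CD3 beads and primary human leukocytes; IL-2 quantified homogeneously by HTRF with anti-IL-2 K and d2 conjugates.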
Integrin act MD: activates integrin-mediated alleviation for muscular dystrophy; alpha7betagal myoblasts, beta-gal FDG fluorescence, 48 h; Potency, µM (highest dose often 38.3 µM), inactives show top-dose activation, hits mostly activators; hit rate 0.064% among 350,000; AID 624291;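 also: potency is read from the fitted curve at half-maximal effect; 100% = response of the positive control SU9516; nearly all actives have a fitted effect of over 60% in size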
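Alpha7betagal+/- myoblasts (passage 13) were plated 16-24 hr, then exposed to compounds (1:260 dilution of DMSO stock) for 48 hours at 37C. After MPER lysis, β-galactosidase reporter activity was read as FDG fluorescence (ex 480/em 540) after 30 minutes.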
* marks the source's active call; other numbers are inactive results; ? = inconclusive; · = no result shown; [ ] = dose if it differs, or a comment. Unless noted, calls follow the shape of the dose curve; as a rule, active = well fitted curve in the direction sought with a large enough effect; inconclusive = small, poorly fitted or top-dose-only effect, or another doubt; inactive = no such curve, though single readings can be large; an effect the other way counts as inactive or inconclusive.

SMILES | Giardia kill | BCR signal inh | TCR act | Integrin act MD
CC1(C)CC(=O)C=C(Nc2ccc(C(=O)O)c(O)c2)C1 | -3 | 8% | 8% | 10µM*
COc1ccc(CCNC(=O)c2cc(-c3cc(C)ccc3O)n[nH]2)cc1OC | -10 | ? | -6% | 10µM*
Cc1cc(C(=O)COc2cccnc2[N+](=O)[O-])c(C)n1Cc1cccs1 | -94* | -4% | -10% | -33%
CCN(CC)c1ccc(C2Nc3cccc4cccc(c34)N2)cc1 | -3 | ? | -5% | -36%
COC(=O)N/N=C/c1ccc([N+](=O)[O-])o1 | ? | -2% | -1%[46.1 µM] | -44%
CCCS(=O)(=O)N1CCCC(C(=O)c2cccc(Cl)c2)C1 (stereo not drawn) | 7 | ? | -5% | 6.3µM*
OB(O)c1ccc(Cl)s1 | 8 | · | · | ·
COc1ccccc1CNc1ncnc2c1c(-c1ccccc1)cn2-c1cccc(C)c1 | · | 3% | · | ·
CC1(C)[N+]([O-])=C2C(=[N+]([O-])C1(C)C)c1ccccc1/C2=N\O | -98* | -1% | -1% | 3%
CCN(CC)CCN1C(=O)c2ccccc2NC1c1ccc(OC)c(COc2ccc(NC(C)=O)cc2)c1 (stereo not drawn) | 15 | · | · | ·
O=C(NCc1ccc2c(c1)CCN2C(=O)c1ccncc1)c1cccc(F)c1 | · | 0% | · | ·
O=C(Cc1cccs1)N/N=C\c1ccc([N+](=O)[O-])s1 | -85* | 4% | 5% | -1%
Cc1cc2ncn(/N=C/c3ccc([N+](=O)[O-])s3)c2cc1C | -98* | ? | 3%[46.1 µM] | -46%
CCOC(=O)C1=C(C)NC(=O)NC1c1ccc([N+](=O)[O-])o1 (stereo not drawn) | ? | 3% | 1% | -7%
CN(C)c1nc(=NCc2cccs2)ss1 | -81* | · | 3% | -55%
CCCOc1nc(SCCC)nc2c1cnn2-c1ccccc1 | 1 | ? | -5% | 11µM*
c1coc(CNc2ncnc3c2[nH]c2ccccc23)c1 | -3 | · | · | ·
NC(=O)N/N=C/c1ccc([N+](=O)[O-])o1 | ? | 3% | -2% | ·
COc1ccc(N2CC(NC(=O)c3ccc(S(=O)(=O)N4CCCC4)cc3)CC2=O)cc1 (stereo not drawn) | · | -20% | · | ·
COc1ccc(-c2nn3c(-c4cc(C)[nH]n4)nnc3s2)cc1 | 11 | · | · | ·
Cc1ccc(NC(=O)c2cccs2)cc1[N+](=O)[O-] | 8 | -5% | -2% | 16%
Nc1ccc2c(c1)C(=O)N(c1ccc3ccccc3c1)C2=O | 8 | · | · | ·
COCCNC(=O)/C(C#N)=C/c1ccc(O)cc1 | 6 | -6% | -2% | 6%
COc1ccc(Nc2ncnc3ccc(Br)cc23)cc1OC | -3 | -8% | 1% | 4µM*
CCS(=O)(=O)N1CCN(c2ccc([N+](=O)[O-])c(NCC3CCCO3)c2)CC1 (stereo not drawn) | 36 | -16% | -1% | 10µM*
SMILES | Giardia kill | BCR signal inh | TCR act | Integrin act MD
COc1ccc([C@]23Cc4cc(C#N)ccc4C(O2)C2=C(CC4(CCCCC4)OC2=O)O3)cc1 | · | 24%[9.22 µM] | · | ·
Cc1cc(NC(=O)CCC(=O)N(Cc2cccnc2)C(C(=O)NC(C)(C)C)c2ccccc2Cl)no1 (stereo not drawn) | 10 | 4% | 3% | 4µM*
CCOC(=O)c1cc(-c2ccc(F)cc2)n(CC(=O)NC2CCCCCC2)c1C | · | 17% | · | ·
C=C1CCN(C(Cc2ccccc2)C(=O)Nc2ccc(OC)cc2)S(=O)(=O)c2ccccc21 (stereo not drawn) | -3 | · | · | ·
COc1ccc2cc(-c3cc(C(=O)OCC(=O)NC4CCS(=O)(=O)C4)c4ccccc4n3)ccc2c1 (stereo not drawn) | -88* | 0% | 0%[46.1 µM] | 14%
C=CCN1CC(O)=C(c2nc3ccccc3[nH]2)C1=N | -24 | 3% | -4% | -17%
O=[N+]([O-])c1ccc(/C=N/Nc2nc(N3CCCCC3)nc(N3CCCCC3)n2)o1 | -84* | ? | -1% | -22%
Cc1ccc(-c2ccc(/C=N/N3C(=O)C4C5C=CC(CC5)C4C3=O)o2)c([N+](=O)[O-])c1 (stereo not drawn) | -102* | ? | -1% | -27%
Cc1nc2c(o1)C(=O)c1ccccc1C2=Nc1ccccc1 | -101* | · | -4% | -56%
CCOC(=O)Cn1c(=NC(=O)C2COc3ccccc3O2)sc2cc(S(N)(=O)=O)ccc21 (stereo not drawn) | 14 | 5% | -2%[46.1 µM] | -10%
Cc1ccc(OCc2nnc(SCC(=O)Nc3ccccc3C(C)C)o2)cc1 | · | -17% | · | ·
Cc1nc2ccccc2n1/N=C/c1ccc([N+](=O)[O-])s1 | ? | -5% | 1%[46.1 µM] | -37%
COc1cccc(NC(=O)CSc2cc(C)[nH]c(=O)n2)c1 | · | 13% | · | ·
COc1cc(OC)c2cc(C(=O)N/N=C/c3cccc(OC)c3O)[nH]c2c1 | 3 | ? | -3% | -19%
CCn1cnc2c([N+](=O)[O-])c(NS(=O)(=O)c3ccc(C)cc3)ccc21 | -88* | 1% | 0% | 15%
COc1ccc2cc(-c3cc(C(=O)OCC(=O)Nc4c(C)n(C)n(-c5ccccc5)c4=O)c4ccccc4n3)ccc2c1 | -94* | ? | -25% | 33%
O=[N+]([O-])c1ccccc1Nc1c2ccccc2nc2ccccc12 | -15 | ? | 2% | -53%
N#Cc1cc(O)c(-n2nnc3ccccc32)cc1C#N | -7 | 12% | 2% | 22%
O=C(N/N=C/c1ccccn1)c1sc2ccccc2c1Cl | 9 | ? | 8% | -58%
Cc1ccc(OCC(=O)c2cc(C)n(-c3ccccc3)c2C)c([N+](=O)[O-])n1 | -102* | -25% | 0%[46.1 µM] | -32%
Cc1cc(NC(=O)CCC(=O)N(C2CC2)C(C(=O)NC(C)(C)C)c2ccccc2Cl)no1 (stereo not drawn) | -7 | 6% | 0% | -12%
Cc1c(C)c2ccc(OCC(=O)Nc3ccccn3)c(C)c2oc1=O | -98* | -13% | 1% | ?
CCOC(=O)c1cc([N+](=O)[O-])sc1NC(=O)CC | -86* | 8% | · | 17%
O=C(Nc1nc(-c2cccs2)cs1)c1ccc([N+](=O)[O-])o1 | -82* | -1% | 1% | -20%
C/C(=N\NC(=O)c1ccccc1NC(=O)c1ccc(Cl)cc1)c1ccncc1 | -96* | ? | -7% | 1%
COc1ccccc1-n1ccnc(SCC(=O)NCCc2ccccc2)c1=O | -8 | ? | -23% | -16%
COc1cc(NC(=O)c2cccs2)ccc1NC(=O)Cc1ccccc1 | 3 | 0% | 4% | 30%
Cc1c(C(=O)N2CCCCC2)c(S(=O)(=O)Nc2cccc(Br)c2)c(C)n1C | -16 | -7% | 13% | 10µM*
CCOc1ccc(-c2cc(C(=O)O)c3ccccc3n2)cc1 | -83* | ? | -3% | 8%
C/C(=N\OCC(=O)OC(C)C(=O)Nc1ccc(C(N)=O)cc1)c1ccc2c(c1)OCO2 (stereo not drawn) | 1 | -4% | -17% | 4.5µM*
